The source made the active and inactive calls. Rule for the calls: active = hit-call score of the fitted dose curve at least 0.9, where 1 is the maximum; inactive = score below 0.9.
Columns and labels:
[1] = target: Transcription factor E2F1 (Homo sapiens) (UniProt Q01094); assay: ATG_E2F_CIS: Attagene CIS-FACTORIAL HepG2 Assay for human E2F Transcription Factor 1 (AID 2282935); settings: HepG2 Attagene cis-reporter, E2F reporter RNA transcripts; actives raise or lower the signal
Method in brief: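 Gain or loss of reporter transcript, fitted against DMSO, reflects E2F1-driven transcription. Transiently transfected HepG2 dosed 24 h before RNA isolation. Quantified by fluorescent RT-PCR products separated by capillary electrophoresis.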

[2] = ATG_E_Box_CIS: Attagene CIS-FACTORIAL HepG2 Assay for human Enhancer Box (E-box) (AID 2282936); settings: HepG2 E-box cis-reporter transcription, actives raise or lower the signal
Method in brief: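 E-box-driven reporter transcripts measured in transiently transfected HepG2 after 24 h exposure: RNA reverse-transcribed, PCR-amplified, fluorescently labelled, digested and resolved by capillary electrophoresis. Gain or loss relative to DMSO.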

[3] = ATG_M_61_CIS: Attagene CIS-FACTORIAL HepG2 Assay for M61 Transcription Factor (Internal Marker) (AID 2282937); settings: HepG2 Attagene CIS-FACTORIAL M61 internal marker reporter; actives raise or lower the signal
Method in brief: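 HepG2 cells transiently transfected with cis-element-driven multiple reporter transcription units, dosed for 24 h. Reporter mRNA measured by RT-PCR, 6-FAM primer-extension labelling, HpaI digestion and capillary electrophoresis; bidirectional fit versus DMSO baseline.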

[4] = ATG_EGR_CIS: Attagene CIS-FACTORIAL HepG2 Assay for human Early Growth Response 1 (EGR1) (AID 2282938); settings: HepG2 Attagene CIS-FACTORIAL EGR reporter mRNA; actives raise or lower the signal
Method in brief: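 HepG2 cells transiently transfected with cis-promoter-driven multiplexed reporter transcription units; reporter mRNA measured 24 h after compound dosing by RT-PCR, 6-FAM primer extension, HpaI digestion and capillary electrophoresis. Bidirectional fit versus DMSO baseline.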

[5] = ATG_ERE_CIS: Attagene CIS-FACTORIAL HepG2 Assay for Estrogen Response Element (ERE) (AID 2282940); settings: HepG2 ERE cis-reporter, Attagene RNA transcript; actives raise or lower the signal
Method in brief: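 After 24 h compound treatment, RNA from transfected HepG2 cells was reverse-transcribed, reporter cDNA PCR-amplified, FAM-labelled, HpaI-cut and resolved by capillary electrophoresis. ERE-driven cis reporter transcripts reflect endogenous factors; gain or loss scored against DMSO.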

[6] = ATG_Ets_CIS: Attagene CIS-FACTORIAL HepG2 Assay for human Erythroblast Transformation Specific (ETS) (AID 2282941); settings: HepG2 ETS cis-reporter transcription, actives raise or lower the signal
Method in brief: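 Cis-regulated reporter mRNA induction in HepG2 (transient transfection), 24 h exposure, RT-PCR plus capillary electrophoresis detection; DMSO serves as negative control and baseline.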

[7] = target: Hepatocyte nuclear factor 3-beta (Homo sapiens) (UniProt Q9Y261); assay: ATG_FoxA2_CIS: Attagene CIS-FACTORIAL HepG2 Assay for human Forkhead box A2 (FOXA2) (AID 2282942); settings: HepG2 cis-reporter transcription factor activity, 24 h; actives raise or lower the signal
Chain of Hepatocyte nuclear factor 3-beta (Homo sapiens) (Q9Y261 whole entry, looked up): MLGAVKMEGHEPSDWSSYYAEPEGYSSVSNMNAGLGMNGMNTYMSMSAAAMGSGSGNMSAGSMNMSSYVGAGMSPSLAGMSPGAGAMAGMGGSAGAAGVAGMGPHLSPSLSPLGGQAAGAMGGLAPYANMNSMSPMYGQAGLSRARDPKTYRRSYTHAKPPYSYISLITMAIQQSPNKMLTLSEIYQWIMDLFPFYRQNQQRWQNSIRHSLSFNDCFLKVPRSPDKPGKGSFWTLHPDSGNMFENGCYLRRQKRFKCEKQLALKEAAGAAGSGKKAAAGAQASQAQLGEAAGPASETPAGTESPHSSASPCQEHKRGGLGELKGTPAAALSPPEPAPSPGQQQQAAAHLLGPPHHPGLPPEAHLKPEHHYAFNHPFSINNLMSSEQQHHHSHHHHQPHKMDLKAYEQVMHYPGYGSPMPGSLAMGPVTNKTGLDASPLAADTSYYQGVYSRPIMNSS
Method in brief: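 HepG2 cells transiently transfected with multiple cis-regulated reporter transcription units, dosed for 24 h. Reporter mRNA measured by RT-PCR, 6-FAM labelling, HpaI digestion and capillary electrophoresis; bidirectional fitting against DMSO baseline.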

[8] = ATG_FoxO_CIS: Attagene CIS-FACTORIAL HepG2 Assay for human Forkhead box O (FoxO) (AID 2282943); settings: HepG2 Attagene cis-reporter, FoxO element, mRNA; actives raise or lower the signal
Method in brief: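 HepG2, transient MRTU transfection (cis element, endogenous TFs). Dose 24 h. TriZol RNA → oligo(dT) RT → PCR → 6-FAM primer extension → HpaI cut → CE. Gain/loss vs DMSO.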

[9] = ATG_GATA_CIS: Attagene CIS-FACTORIAL HepG2 Assay for human GATA Binding Protein (AID 2282944); settings: HepG2 GATA cis-element reporter, Attagene multiplex mRNA; actives raise or lower the signal
Method in brief: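 Reporter transcripts from a GATA cis-regulated unit, among multiplexed reporters in transfected HepG2 cells, were measured by RT-PCR with capillary electrophoresis after 24 h dosing. Induction or loss scored relative to DMSO.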

[10] = ATG_GLI_CIS: Attagene CIS-FACTORIAL HepG2 Assay for human Zinc Finger Protein GLI1 (AID 2282945); settings: HepG2, Attagene cis-factorial reporter mRNA, GLI element; actives raise or lower the signal
Method in brief: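 Bidirectional curve fits relative to DMSO, using reporter mRNA levels from RT-PCR plus capillary electrophoresis. Cells were HepG2 transiently carrying cis-regulated reporter constructs, harvested 24 h after dosing.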

[11] = ATG_GRE_CIS: Attagene CIS-FACTORIAL HepG2 Assay for human Glucocorticoid Response Elements (GRE) (AID 2282947); settings: HepG2 GRE cis-reporter, Attagene multiplex mRNA; actives raise or lower the signal
Method in brief: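 Reporter transcripts read by RT-PCR with capillary electrophoresis fluorescence after a 24 h chemical exposure of HepG2 cells transiently transfected with multiple cis-element reporter units. Gain or loss fitted against DMSO.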

[12] = ATG_ISRE_CIS: Attagene CIS-FACTORIAL HepG2 Assay for human Interferon Regulatory Factor 1 (IRF1) binding to an Interferon-Stimulated Response Element (ISRE) (AID 2282948); settings: HepG2 ISRE cis-reporter (Attagene), mRNA transcription readout; actives raise or lower the signal
Method in brief: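 Multiplexed mRNA reporter readout in human liver HepG2 cells: cis-element-driven reporters transfected, compound added for 24 h, transcripts amplified, fluorescently labelled and sized by capillary electrophoresis; curve fitting bidirectional against DMSO.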

[13] = ATG_M_32_CIS: Attagene CIS-FACTORIAL HepG2 Assay for M32 Transcription Factor (Internal Marker) (AID 2282949); settings: HepG2 Attagene cis-factorial M32 reporter, mRNA; actives raise or lower the signal;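 note: background control marker of the multiplexed CIS panel rather than a real target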
Method in brief: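 HepG2 transfectants (cis-regulated reporter transcription units) dosed 24 h. Reporter mRNA by RT-PCR plus CE, analysed as gain or loss relative to DMSO.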

[14] = ATG_M_06_CIS: Attagene CIS-FACTORIAL HepG2 Assay for M06 Transcription Factor (Internal Marker) (AID 2282950); settings: HepG2 Attagene CIS-FACTORIAL M06 internal marker reporter; actives raise or lower the signal
Method in brief: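 Serves as a background control readout. Transfected HepG2 exposed to compounds for 24 h, then reporter transcripts quantified by fluorescent RT-PCR and capillary electrophoresis. Both directions fitted against DMSO baseline.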

[15] = target: Hypoxia-inducible factor 1-alpha (Homo sapiens) (UniProt Q16665); assay: ATG_HIF1a_CIS: Attagene CIS-FACTORIAL HepG2 Assay for human Hypoxia Inducible Factor 1 (HIF1A) (AID 2282951); settings: HepG2 Attagene cis-factorial HIF1a reporter transcription; actives raise or lower the signal
Chain of Hypoxia-inducible factor 1-alpha (Homo sapiens) (Q16665 whole entry, looked up): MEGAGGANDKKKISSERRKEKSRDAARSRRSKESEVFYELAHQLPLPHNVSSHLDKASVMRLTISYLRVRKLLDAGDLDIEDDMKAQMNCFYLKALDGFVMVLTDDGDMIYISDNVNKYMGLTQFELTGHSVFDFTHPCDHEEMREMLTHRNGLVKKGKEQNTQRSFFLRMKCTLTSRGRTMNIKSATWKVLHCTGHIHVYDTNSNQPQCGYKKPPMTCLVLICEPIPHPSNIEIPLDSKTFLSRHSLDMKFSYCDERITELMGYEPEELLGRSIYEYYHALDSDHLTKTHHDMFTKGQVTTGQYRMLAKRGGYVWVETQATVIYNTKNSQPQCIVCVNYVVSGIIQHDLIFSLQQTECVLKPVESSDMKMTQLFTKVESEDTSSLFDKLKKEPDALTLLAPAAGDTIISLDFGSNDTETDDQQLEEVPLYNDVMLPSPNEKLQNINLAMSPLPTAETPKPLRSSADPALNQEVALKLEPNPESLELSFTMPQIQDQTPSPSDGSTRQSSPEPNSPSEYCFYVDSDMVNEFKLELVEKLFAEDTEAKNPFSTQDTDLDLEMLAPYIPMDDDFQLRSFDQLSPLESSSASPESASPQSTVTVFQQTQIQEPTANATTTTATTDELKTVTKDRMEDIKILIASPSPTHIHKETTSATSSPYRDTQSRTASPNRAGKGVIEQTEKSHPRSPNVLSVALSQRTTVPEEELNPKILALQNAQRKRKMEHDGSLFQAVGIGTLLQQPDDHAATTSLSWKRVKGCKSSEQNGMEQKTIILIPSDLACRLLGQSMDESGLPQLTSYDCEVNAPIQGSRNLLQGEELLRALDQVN
Method in brief: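 HepG2 cells transiently transfected with multiplexed cis-promoter reporter units; reporter mRNA read 24 h after dosing by RT-PCR, 6-FAM primer-extension labelling, HpaI digestion and capillary electrophoresis. Bidirectional fit versus DMSO baseline.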

[16] = target: Hepatocyte nuclear factor 6 (Homo sapiens) (UniProt Q9UBC0); assay: ATG_HNF6_CIS: Attagene CIS-FACTORIAL HepG2 Assay for human Hepatocyte Nuclear Factor 6 (HNF6) (AID 2282952); settings: HepG2 Attagene cis-factorial HNF6 reporter transcription; actives raise or lower the signal
Chain of Hepatocyte nuclear factor 6 (Homo sapiens) (Q9UBC0 whole entry, looked up, the tested form may be a part): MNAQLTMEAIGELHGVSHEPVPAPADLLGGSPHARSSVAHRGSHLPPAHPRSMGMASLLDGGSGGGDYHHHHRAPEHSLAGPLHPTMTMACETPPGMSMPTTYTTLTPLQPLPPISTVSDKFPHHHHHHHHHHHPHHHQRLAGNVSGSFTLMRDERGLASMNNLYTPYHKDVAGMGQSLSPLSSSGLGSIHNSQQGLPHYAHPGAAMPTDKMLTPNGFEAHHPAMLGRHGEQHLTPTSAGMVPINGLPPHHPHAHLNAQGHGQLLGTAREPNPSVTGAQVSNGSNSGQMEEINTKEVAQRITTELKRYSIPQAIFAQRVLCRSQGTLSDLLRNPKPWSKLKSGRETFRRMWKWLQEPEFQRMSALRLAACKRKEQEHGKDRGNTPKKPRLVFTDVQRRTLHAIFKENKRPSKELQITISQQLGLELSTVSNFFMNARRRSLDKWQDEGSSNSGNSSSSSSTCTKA
Method in brief: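 First, HepG2 cells were transfected with the multiplexed cis reporter library and dosed with chemical for 24 h. Next, RNA was reverse-transcribed, PCR-amplified and fluorescently labelled. Finally, HpaI-digested fragments were read by capillary electrophoresis.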

[17] = target: Heat shock factor protein 1 (Homo sapiens) (UniProt Q00613); assay: ATG_HSE_CIS: Attagene CIS-FACTORIAL HepG2 Assay for human Heat Shock Transcription Factor 1 (HSE) (AID 2282953); settings: HepG2 HSE cis-reporter, Attagene RNA transcription; actives raise or lower the signal
Chain of Heat shock factor protein 1 (Homo sapiens) (Q00613 whole entry, looked up): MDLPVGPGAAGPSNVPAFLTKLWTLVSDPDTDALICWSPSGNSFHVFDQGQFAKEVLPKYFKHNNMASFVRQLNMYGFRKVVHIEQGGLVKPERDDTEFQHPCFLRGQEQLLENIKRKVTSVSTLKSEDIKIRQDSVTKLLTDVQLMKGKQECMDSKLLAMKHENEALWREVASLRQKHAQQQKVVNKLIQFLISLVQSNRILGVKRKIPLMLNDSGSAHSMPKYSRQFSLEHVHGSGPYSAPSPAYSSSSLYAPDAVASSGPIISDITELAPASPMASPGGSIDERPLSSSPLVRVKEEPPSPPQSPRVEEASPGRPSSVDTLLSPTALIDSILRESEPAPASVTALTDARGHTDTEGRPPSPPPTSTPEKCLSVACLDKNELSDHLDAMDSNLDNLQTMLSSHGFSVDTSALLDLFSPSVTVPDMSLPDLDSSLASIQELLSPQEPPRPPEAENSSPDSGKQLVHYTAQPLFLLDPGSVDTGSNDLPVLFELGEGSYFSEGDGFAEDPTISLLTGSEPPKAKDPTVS
Method in brief: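 Endogenous transcription factor activity in transiently transfected HepG2, read as reporter mRNA by RT-PCR with fluorescent capillary electrophoresis after 24 h. Gain or loss of signal fitted versus DMSO baseline.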

[18] = ATG_MRE_CIS: Attagene CIS-FACTORIAL HepG2 Assay for human Metal Responsive Element (MRE) (AID 2282954); settings: HepG2 MRE cis-reporter transcription, Attagene multiplex; actives raise or lower the signal
Method in brief: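 Endogenous MRE-dependent transcription read as reporter mRNA in transiently transfected human HepG2 cells at 24 h. RNA reverse-transcribed, PCR-amplified, labelled and resolved by capillary electrophoresis; gain or loss relative to DMSO.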

[19] = ATG_M_19_CIS: Attagene CIS-FACTORIAL HepG2 Assay for M19 Transcription Factor (Internal Marker) (AID 2282939); settings: HepG2 Attagene CIS-FACTORIAL M19 internal marker reporter; actives raise or lower the signal
Method in brief: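 Internal marker readout, fitted in both directions against DMSO, from HepG2 cells carrying transfected cis-element reporter constructs; RT-PCR and capillary electrophoresis of reporter mRNA after 24 h exposure.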

Chain of Transcription factor E2F1 (Homo sapiens) (Q01094 whole entry, looked up): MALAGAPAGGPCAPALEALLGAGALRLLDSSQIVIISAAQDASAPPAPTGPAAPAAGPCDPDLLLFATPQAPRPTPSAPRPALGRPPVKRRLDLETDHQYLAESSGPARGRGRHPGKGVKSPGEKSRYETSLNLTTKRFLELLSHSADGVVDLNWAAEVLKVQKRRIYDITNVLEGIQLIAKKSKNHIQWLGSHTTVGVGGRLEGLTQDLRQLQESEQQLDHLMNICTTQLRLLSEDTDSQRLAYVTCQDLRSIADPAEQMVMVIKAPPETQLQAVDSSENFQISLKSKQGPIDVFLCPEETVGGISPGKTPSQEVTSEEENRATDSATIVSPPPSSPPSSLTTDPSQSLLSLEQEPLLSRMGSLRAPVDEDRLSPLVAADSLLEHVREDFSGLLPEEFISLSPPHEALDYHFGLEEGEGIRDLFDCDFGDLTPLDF

CC(C)Oc1cccc(NC(=O)c2ccccc2C(F)(F)F)c1
outcome [1]: inactive | outcome [2]: inactive | outcome [3]: inactive | outcome [4]: inactive | AC50 [5]: 13.3 µM (active) | outcome [6]: inactive | outcome [7]: inactive | outcome [8]: inactive | outcome [9]: inactive | outcome [10]: inactive | outcome [11]: inactive | outcome [12]: inactive | outcome [13]: inactive | outcome [14]: inactive | outcome [15]: inactive | outcome [16]: inactive | outcome [17]: inactive | AC50 [18]: 28.7 µM (active)

COP(=O)(OC)O/C(C)=C/C(=O)N(C)C
outcome [1]: inactive | outcome [2]: inactive | outcome [3]: inactive | outcome [4]: inactive | AC50 [5]: 23.5 µM (active) | outcome [6]: inactive | outcome [7]: inactive | outcome [8]: inactive | outcome [9]: inactive | outcome [10]: inactive | outcome [12]: inactive | outcome [13]: inactive | outcome [14]: inactive | outcome [15]: inactive | outcome [16]: inactive | outcome [17]: inactive | outcome [18]: inactive

CS(=O)(=O)c1cc(C(F)(F)F)ccc1C(=O)c1cnoc1C1CC1
outcome [1]: inactive | outcome [2]: inactive | outcome [3]: inactive | outcome [4]: inactive | outcome [19]: inactive | outcome [5]: inactive | outcome [6]: inactive | outcome [7]: inactive | outcome [8]: inactive | outcome [9]: inactive | outcome [10]: inactive | outcome [11]: inactive | outcome [12]: inactive | outcome [13]: inactive | outcome [14]: inactive | outcome [15]: inactive | outcome [16]: inactive | outcome [17]: inactive | outcome [18]: inactive

Cc1ccc(N=CN(C)C=Nc2ccc(C)cc2C)c(C)c1
outcome [1]: inactive | outcome [2]: inactive | outcome [3]: inactive | outcome [4]: inactive | outcome [19]: inactive | outcome [5]: inactive | outcome [6]: inactive | outcome [7]: inactive | outcome [8]: inactive | outcome [9]: inactive | outcome [10]: inactive | outcome [11]: inactive | outcome [12]: inactive | outcome [13]: inactive | outcome [14]: inactive | outcome [15]: inactive | outcome [16]: inactive | outcome [17]: inactive | outcome [18]: inactive

— PubChem BioAssay (EPA / NIEHS)
